Test in all cases: DAPPL (digital affinity profiling via proximity ligation, sequencing); 10 mM Tris-HCl pH 7.5, 50 mM NaCl, 1 mM DTT, 4% glycerol, room temperature, 30 min; GST-TFs on glutathione beads, 16-mer random dsDNA library, 0.1% formaldehyde crosslink after washing; high values mean tight binding
One assay concerns the target T1, FEV (Homo sapiens, UniProt Q99581 1-238).
T1 sequence: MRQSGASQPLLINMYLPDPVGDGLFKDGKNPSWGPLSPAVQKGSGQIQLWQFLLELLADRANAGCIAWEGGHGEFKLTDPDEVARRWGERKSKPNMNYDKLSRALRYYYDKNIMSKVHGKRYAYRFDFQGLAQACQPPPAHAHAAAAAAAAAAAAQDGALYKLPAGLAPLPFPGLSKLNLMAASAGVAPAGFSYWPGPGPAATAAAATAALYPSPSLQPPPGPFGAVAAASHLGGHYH
The note with it: protein: recombinant; tags: N-terminal GST; dsDNA, one strand shown. The procedure, abridged:
(§1)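 Yeast served to express human transcription factors as GST fusions, which were then captured on glutathione beads and labelled with DNA barcodes. Pooled with a tag-only sample, they were incubated with 200 nmole of a 16-mer random double-stranded DNA library for 30 min at room temperature in Tris/NaCl/DTT/glycerol buffer, washed, crosslinked with 0.1% formaldehyde, ligated by proximity, amplified by PCR and sequenced. Dividing each hexamer's read frequency for a factor by its frequency for the tag-only sample gives the binding signal.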

The target of another assay is ETV5 (Homo sapiens, UniProt P41161 1-510). The note with it: protein: recombinant; tags: N-terminal GST; dsDNA, one strand shown. The procedure, abridged:
as §1

A further assay addresses HSF1 (Homo sapiens, UniProt Q00613 1-529). The following applies: protein: recombinant; tags: N-terminal GST; chain copies: 3; dsDNA, one strand shown. The gist of the method: as §1
The next assay has as its target T2, SPIC (Homo sapiens, UniProt Q8N5J4 1-248).
T2 sequence: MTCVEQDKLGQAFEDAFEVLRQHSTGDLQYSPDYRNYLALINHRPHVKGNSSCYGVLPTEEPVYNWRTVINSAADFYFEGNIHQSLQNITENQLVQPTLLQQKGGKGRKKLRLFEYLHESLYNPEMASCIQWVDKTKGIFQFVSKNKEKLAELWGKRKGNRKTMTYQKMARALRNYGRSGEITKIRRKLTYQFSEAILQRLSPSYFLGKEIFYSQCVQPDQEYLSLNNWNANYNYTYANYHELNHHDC
The note with it: protein: recombinant; tags: N-terminal GST; dsDNA, one strand shown. The procedure, abridged: as §1

The next assay has as its target ELF4 (Homo sapiens, UniProt Q99607 1-663). The note with it: protein: recombinant; tags: N-terminal GST; dsDNA, one strand shown. The procedure, abridged: as §1
A further assay deals with T3, ELK4 (Homo sapiens, UniProt P28324-2 1-405).
T3 sequence: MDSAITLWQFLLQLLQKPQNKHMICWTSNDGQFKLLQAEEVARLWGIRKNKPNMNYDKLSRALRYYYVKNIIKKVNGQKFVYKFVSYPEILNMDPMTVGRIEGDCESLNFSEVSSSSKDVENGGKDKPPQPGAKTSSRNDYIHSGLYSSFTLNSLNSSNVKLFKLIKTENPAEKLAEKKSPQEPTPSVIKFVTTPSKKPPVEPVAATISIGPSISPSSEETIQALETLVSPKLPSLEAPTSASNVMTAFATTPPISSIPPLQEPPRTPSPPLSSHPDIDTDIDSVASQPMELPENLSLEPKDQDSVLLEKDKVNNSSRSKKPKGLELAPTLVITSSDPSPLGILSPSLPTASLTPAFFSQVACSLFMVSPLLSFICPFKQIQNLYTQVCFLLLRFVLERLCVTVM
The following applies: protein: recombinant; tags: N-terminal GST; dsDNA, one strand shown. The gist of the method:
as §1

The next assay concerns the target T4, ETV2 (Homo sapiens, UniProt O00321 1-342).
T4 sequence: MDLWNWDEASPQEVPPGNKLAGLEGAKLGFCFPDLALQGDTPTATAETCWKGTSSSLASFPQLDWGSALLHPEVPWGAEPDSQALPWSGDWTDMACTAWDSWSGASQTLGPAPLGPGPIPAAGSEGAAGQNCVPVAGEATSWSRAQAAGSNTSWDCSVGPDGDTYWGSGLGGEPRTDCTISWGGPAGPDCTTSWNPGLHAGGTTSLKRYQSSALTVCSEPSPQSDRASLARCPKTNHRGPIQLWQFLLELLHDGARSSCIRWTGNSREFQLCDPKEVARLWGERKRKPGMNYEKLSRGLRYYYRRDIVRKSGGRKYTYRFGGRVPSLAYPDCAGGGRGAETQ
The following applies: protein: recombinant; tags: N-terminal GST; dsDNA, one strand shown. The gist of the method: as §1

A further assay concerns the target T5, ELF3 (Homo sapiens, UniProt P78545 1-371).
T5 sequence: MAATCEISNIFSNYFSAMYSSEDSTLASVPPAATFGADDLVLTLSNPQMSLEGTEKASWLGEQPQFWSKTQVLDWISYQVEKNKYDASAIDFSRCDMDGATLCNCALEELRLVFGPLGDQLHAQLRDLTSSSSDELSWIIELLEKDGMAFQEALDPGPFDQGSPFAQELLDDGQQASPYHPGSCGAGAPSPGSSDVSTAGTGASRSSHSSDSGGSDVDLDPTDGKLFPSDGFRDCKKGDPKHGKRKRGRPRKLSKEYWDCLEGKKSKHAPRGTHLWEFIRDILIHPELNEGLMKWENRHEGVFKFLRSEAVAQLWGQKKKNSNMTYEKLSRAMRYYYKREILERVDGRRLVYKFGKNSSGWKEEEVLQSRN
The note with it: protein: recombinant; tags: N-terminal GST; dsDNA, one strand shown. The gist of the method: as §1

The next assay deals with CRX (Homo sapiens, UniProt O43186 1-299). The note with it: protein: recombinant; tags: N-terminal GST; dsDNA, one strand shown. The procedure, abridged:
as §1

The next assay concerns the target ETV1 (Homo sapiens, UniProt P50549 1-477). The note with it: protein: recombinant; tags: N-terminal GST; dsDNA, one strand shown. The procedure, abridged: as §1
The target of a further assay is T6, ERF (Homo sapiens, UniProt P50548 1-548).
T6 sequence: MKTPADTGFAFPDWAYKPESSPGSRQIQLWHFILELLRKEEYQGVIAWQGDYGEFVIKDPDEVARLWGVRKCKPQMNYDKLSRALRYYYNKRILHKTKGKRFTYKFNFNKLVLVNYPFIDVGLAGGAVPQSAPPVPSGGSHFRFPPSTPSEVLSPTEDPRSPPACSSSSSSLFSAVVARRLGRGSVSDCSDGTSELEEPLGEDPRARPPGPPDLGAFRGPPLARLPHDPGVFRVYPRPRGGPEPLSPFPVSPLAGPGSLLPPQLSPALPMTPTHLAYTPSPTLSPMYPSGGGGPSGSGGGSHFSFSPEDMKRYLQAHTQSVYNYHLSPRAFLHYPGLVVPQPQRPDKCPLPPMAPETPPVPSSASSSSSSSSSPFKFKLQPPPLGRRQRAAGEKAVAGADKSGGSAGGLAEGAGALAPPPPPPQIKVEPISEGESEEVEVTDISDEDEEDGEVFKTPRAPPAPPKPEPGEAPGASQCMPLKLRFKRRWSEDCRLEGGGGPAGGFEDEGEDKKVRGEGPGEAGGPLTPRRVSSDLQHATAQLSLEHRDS
The note with it: protein: recombinant; tags: N-terminal GST; dsDNA, one strand shown. The gist of the method:
as §1

The next assay has as its target T7, ETV3L (Homo sapiens, UniProt Q6ZN32 1-361).
T7 sequence: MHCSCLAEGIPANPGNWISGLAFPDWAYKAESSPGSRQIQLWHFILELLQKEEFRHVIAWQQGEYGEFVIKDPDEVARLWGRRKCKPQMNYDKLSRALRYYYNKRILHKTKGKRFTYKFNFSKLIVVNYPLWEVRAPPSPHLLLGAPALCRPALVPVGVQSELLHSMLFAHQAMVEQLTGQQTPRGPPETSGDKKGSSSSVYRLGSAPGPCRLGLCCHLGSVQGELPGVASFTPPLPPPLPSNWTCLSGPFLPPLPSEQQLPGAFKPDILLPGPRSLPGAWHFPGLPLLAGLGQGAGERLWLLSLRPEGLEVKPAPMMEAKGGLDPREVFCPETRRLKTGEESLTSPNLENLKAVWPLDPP
The note with it: protein: recombinant; tags: N-terminal GST; dsDNA, one strand shown. The gist of the method: as §1

Another assay addresses T8, ETS2 (Homo sapiens, UniProt P15036 1-469).
T8 sequence: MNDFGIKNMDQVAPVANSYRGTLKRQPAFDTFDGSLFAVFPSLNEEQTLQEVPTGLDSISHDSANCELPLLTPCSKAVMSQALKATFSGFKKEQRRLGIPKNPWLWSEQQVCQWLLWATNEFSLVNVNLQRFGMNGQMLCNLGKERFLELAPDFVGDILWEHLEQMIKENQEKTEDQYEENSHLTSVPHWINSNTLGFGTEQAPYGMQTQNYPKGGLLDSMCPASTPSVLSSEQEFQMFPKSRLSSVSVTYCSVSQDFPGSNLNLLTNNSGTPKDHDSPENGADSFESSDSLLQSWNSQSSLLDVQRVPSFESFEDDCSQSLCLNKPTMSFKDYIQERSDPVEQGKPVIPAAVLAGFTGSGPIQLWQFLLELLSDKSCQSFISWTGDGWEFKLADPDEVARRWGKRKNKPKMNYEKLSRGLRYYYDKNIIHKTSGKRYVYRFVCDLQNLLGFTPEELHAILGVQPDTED
The following applies: protein: recombinant; tags: N-terminal GST; dsDNA, one strand shown. The gist of the method:
as §1

In the next assay the target is T9, SPDEF (Homo sapiens, UniProt O95238 1-335).
T9 sequence: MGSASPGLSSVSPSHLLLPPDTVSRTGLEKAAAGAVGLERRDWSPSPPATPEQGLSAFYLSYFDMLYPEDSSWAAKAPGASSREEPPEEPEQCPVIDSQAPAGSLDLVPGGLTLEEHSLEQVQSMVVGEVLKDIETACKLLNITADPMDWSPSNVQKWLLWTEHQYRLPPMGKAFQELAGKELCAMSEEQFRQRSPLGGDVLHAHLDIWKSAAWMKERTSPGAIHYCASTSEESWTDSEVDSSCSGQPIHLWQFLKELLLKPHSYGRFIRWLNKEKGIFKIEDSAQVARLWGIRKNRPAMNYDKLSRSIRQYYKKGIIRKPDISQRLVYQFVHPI
The following applies: protein: recombinant; tags: N-terminal GST; dsDNA, one strand shown. The gist of the method: as §1

The target of the next assay is T10, ETV7 (Homo sapiens, UniProt Q9Y603 1-341).
T10 sequence: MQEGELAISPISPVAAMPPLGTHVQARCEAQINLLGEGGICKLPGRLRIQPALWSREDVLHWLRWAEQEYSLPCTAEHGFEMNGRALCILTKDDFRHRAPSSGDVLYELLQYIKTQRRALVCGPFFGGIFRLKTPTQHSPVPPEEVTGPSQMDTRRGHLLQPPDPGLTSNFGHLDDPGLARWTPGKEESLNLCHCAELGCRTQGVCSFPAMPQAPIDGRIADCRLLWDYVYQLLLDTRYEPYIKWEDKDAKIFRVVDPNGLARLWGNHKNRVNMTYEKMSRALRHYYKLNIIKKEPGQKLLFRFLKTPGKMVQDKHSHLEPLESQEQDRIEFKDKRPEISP
The note with it: protein: recombinant; tags: N-terminal GST; dsDNA, one strand shown. The procedure, abridged:
as §1

Another assay concerns the target T11, ELF5 (Homo sapiens, UniProt Q9UKW6-2 1-255).
T11 sequence: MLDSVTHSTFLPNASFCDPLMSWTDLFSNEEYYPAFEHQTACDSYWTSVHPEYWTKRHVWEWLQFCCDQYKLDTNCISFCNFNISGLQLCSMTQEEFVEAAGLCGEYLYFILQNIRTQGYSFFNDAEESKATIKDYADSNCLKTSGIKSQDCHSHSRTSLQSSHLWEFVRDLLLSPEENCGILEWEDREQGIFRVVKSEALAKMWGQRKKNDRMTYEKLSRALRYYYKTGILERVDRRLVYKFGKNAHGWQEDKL
The following applies: protein: recombinant; tags: N-terminal GST; dsDNA, one strand shown. The gist of the method: as §1

A further assay addresses T12, ETV3 (Homo sapiens, UniProt P41162-2 1-143).
T12 sequence: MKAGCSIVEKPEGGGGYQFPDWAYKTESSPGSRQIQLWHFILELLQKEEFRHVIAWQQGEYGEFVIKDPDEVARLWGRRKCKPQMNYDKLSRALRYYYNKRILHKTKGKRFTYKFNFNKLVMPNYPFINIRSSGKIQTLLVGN
The note with it: protein: recombinant; tags: N-terminal GST; dsDNA, one strand shown. The gist of the method: as §1

The target of the next assay is ETV6 (Homo sapiens, UniProt P41212 1-452). The note with it: protein: recombinant; tags: N-terminal GST; dsDNA, one strand shown. The procedure, abridged:
as §1

ETV6, sequence (P41212 whole entry): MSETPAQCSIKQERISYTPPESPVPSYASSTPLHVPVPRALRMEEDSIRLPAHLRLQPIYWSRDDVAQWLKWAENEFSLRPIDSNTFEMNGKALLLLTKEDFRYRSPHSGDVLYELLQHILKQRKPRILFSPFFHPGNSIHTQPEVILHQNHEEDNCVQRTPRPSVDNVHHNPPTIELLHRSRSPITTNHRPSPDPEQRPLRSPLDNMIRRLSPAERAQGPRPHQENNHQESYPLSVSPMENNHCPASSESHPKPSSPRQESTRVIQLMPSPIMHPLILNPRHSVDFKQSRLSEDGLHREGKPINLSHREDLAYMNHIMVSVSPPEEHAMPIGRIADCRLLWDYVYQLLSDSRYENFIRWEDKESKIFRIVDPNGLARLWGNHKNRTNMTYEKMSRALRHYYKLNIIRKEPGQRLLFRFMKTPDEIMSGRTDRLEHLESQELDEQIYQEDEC
ELF4, sequence (Q99607 whole entry): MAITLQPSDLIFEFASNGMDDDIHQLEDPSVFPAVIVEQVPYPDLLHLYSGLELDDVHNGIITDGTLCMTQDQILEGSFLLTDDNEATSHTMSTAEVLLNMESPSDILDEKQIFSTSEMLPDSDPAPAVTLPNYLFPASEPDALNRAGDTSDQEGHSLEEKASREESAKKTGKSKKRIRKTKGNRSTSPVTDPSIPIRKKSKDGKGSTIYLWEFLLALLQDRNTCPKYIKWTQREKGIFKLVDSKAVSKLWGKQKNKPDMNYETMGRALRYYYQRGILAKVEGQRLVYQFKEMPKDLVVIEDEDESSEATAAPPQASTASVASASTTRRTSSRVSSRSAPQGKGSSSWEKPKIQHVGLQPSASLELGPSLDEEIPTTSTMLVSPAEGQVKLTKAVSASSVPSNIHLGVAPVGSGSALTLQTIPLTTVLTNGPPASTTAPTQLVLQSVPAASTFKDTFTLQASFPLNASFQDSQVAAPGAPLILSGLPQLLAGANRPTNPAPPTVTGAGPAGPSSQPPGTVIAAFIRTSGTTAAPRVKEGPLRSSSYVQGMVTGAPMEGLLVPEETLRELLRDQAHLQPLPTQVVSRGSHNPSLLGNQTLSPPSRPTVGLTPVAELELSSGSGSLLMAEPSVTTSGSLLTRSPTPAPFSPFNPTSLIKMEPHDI
ETV5, sequence (P41161 whole entry): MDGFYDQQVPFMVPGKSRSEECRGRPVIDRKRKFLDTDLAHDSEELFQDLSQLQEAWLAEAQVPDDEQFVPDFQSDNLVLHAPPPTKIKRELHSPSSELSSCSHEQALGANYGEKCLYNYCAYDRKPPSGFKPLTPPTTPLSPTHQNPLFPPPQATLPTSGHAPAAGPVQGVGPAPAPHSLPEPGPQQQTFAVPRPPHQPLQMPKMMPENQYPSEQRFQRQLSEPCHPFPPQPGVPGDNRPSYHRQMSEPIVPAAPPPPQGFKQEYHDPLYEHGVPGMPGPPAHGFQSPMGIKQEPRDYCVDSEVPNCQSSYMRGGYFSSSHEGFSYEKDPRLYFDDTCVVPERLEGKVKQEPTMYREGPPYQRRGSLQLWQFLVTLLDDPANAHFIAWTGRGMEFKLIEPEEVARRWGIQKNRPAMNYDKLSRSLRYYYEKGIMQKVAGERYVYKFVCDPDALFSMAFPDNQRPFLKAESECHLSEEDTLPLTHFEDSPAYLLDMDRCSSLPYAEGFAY
CRX, sequence (O43186 whole entry): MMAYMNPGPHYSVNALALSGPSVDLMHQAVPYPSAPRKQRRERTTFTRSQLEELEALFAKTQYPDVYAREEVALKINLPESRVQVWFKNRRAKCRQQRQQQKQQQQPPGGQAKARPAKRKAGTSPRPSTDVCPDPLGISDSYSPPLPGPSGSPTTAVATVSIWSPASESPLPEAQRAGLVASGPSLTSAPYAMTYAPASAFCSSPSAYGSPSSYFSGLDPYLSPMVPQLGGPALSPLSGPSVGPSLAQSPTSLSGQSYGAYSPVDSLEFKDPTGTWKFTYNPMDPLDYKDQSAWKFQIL
ETV1, sequence (P50549 whole entry): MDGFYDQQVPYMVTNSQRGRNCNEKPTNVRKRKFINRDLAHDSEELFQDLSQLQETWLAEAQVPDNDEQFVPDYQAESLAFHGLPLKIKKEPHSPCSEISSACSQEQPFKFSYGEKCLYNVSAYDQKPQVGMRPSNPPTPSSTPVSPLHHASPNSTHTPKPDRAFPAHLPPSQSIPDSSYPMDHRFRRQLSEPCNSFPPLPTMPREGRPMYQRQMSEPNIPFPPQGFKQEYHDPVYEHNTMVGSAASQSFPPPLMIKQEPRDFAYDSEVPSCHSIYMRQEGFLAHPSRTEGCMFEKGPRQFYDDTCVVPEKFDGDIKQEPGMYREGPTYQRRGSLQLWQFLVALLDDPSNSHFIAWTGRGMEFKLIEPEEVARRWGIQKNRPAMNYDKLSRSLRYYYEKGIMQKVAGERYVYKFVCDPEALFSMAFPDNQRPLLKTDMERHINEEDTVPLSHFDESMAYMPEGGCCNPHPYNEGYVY
HSF1, sequence (Q00613 whole entry): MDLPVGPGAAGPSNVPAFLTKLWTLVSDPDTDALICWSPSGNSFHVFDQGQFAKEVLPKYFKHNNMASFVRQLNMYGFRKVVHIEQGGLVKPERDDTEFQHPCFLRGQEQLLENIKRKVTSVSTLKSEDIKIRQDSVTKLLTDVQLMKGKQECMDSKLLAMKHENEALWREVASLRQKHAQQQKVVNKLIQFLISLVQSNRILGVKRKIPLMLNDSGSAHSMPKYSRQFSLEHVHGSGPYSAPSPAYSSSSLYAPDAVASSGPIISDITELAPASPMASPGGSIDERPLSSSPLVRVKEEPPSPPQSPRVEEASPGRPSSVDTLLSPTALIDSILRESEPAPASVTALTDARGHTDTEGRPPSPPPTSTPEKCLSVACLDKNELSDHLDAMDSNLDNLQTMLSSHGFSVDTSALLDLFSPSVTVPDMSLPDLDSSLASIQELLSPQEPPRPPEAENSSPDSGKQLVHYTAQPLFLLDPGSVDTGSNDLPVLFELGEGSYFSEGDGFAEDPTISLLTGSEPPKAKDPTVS

Take GAACTA: the binding signal is 1.25 fold enrichment (6-mer frequency, TF over GST control) with FEV; 1.33 fold enrichment (6-mer frequency, TF over GST control) in the assay with ETV5; 1.32 fold enrichment (6-mer frequency, TF over GST control) with HSF1; 1.48 fold enrichment (6-mer frequency, TF over GST control) with SPIC; 1.21 fold enrichment (6-mer frequency, TF over GST control) with ELF4; 1.25 fold enrichment (6-mer frequency, TF over GST control) in the assay with ELK4. Further, the binding signal in the assay with ETV2 was 1.31 fold enrichment (6-mer frequency, TF over GST control); in the assay with ELF3 it was 1.23 fold enrichment (6-mer frequency, TF over GST control); with CRX, 1.13 fold enrichment (6-mer frequency, TF over GST control); with ETV1, 1.37 fold enrichment (6-mer frequency, TF over GST control); in the assay with ERF it was 1.25 fold enrichment (6-mer frequency, TF over GST control); with ETV3L it was 1.27 fold enrichment (6-mer frequency, TF over GST control). The binding signal in the assay with ETS2 was 1.33 fold enrichment (6-mer frequency, TF over GST control); with SPDEF, 1.31 fold enrichment (6-mer frequency, TF over GST control); with ETV7 it was 1.3 fold enrichment (6-mer frequency, TF over GST control); with ELF5 it was 1.36 fold enrichment (6-mer frequency, TF over GST control); in the assay with ETV3, 1.34 fold enrichment (6-mer frequency, TF over GST control); with ETV6, 1.36 fold enrichment (6-mer frequency, TF over GST control).

(Values after publication PMC7862700, “An all-to-all approach to the identification of sequence-specific readers for epigenetic DNA modifications on cytosine”.)
